An excerpt weighted towards active compounds, which were near 3.6% of everything screened.
Sfp PPTase inh – inhibitors of Bacillus subtilis Sfp phosphopantetheinyl transferase. actives 3.5% (n = 310,000). Q9F4F7. Biochemical Sfp PPTase activity, qHTS. Potency, µM, without a hit: largest response in the series, negative = inhibition, usual class: inhibitors;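 also: the enzyme is Sfp with the accession as filed and its product quenches rhodamine fluorescence; 0% = enzyme reaction without inhibitor and -100% = no enzyme wells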
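Buffer: 50 mM Hepes-Na pH 7.6, 10 mM MgCl2, 0.01% Nonidet P-40, 0.01% BSA. Enzyme 15 nM, pre-exposed to compound 15 min; substrates then added and fluorescence change tracked over 30 min.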
IMPase Li inh – IMPase inhibition in cells with lithium potentiation; CHO-M1 cells, IP1 TR-FRET (IP-One), carbachol + lithium; actives 0.35% (n = 210,000); AID 1457; Potency, µM (top dose mostly 59.4 µM), inactives show at the top dose activity, negative = IMPase inhibition, hits mostly inhibitors;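 also: IP1 builds up when IMPase is blocked and the TR-FRET signal falls; plate controls were basal vehicle for no effect and high inhibitor control for full effect; nearly all actives have a fitted effect of over 50% in size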
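CHO-M1, 2000 cells/well, 16–30 h culture; cpd + low Li+, 30 min 37C; lysis with d2-IP1/Eu-anti-IP1 Ab, 10 min RT; TR-FRET 665/620 ratio and 620 channel; AC50 via Hill.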
NPSR antagonist – antagonists of human neuropeptide S receptor cAMP signaling; Q6W5P4; CHO-NPSR cells, cAMP TR-FRET, antagonist mode; Potency, µM (titrated, usually from 38.3 µM), for the others: at the highest dose activity change, negative = inhibition, usual class: inhibitors; actives 1% (n = 220,000); also: % is scaled to controls: 0 for no effect and ±100 for the full control effect; nearly all actives have a fitted effect of over 50% in size
Target sequence (Q6W5P4 whole entry, looked up): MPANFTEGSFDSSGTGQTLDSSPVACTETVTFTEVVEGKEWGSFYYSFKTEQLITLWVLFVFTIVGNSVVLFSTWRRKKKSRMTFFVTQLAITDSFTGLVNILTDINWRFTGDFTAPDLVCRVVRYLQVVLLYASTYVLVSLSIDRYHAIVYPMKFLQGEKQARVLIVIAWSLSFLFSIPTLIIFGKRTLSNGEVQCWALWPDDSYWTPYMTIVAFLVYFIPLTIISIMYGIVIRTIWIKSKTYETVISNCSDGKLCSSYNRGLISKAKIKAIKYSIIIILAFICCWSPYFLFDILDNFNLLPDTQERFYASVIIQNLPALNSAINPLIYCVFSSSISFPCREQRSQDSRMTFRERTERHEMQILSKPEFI
KDM4E inh – inhibitors of human JMJD2E histone demethylase; B2RXH2; JMJD2E catalytic domain, FDH-coupled NADH fluorescence (FDH is formaldehyde dehydrogenase); Potency, µM (series often up to 57.1 µM), without a hit: at the highest dose activity change, negative = inhibition, hits mostly inhibitors; actives 1.6% (n = 230,000); AID 2147; active = well fitted inhibition curve with a large enough effect, not every such curve was filed as active; inconclusive = small, poorly fitted or top-dose-only effect, or another doubt; inactive = no such curve, though single readings can be large or run the other way;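 also: 0% = wells with enzyme and -100% = buffer wells without enzyme; nearly all actives have a fitted effect of over 50% in size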
Target sequence (B2RXH2 1-337 limits assumed): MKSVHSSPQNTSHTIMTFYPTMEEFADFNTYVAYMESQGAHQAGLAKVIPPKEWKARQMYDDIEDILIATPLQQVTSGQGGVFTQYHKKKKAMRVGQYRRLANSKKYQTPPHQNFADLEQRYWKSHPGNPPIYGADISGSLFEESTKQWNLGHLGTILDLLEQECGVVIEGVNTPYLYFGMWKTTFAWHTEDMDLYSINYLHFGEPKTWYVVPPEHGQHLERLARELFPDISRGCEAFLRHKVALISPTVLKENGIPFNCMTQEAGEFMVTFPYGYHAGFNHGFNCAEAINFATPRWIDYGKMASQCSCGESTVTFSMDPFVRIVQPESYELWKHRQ
KAT2A inh – inhibitors of human GCN5L2 histone acetyltransferase. Q92830. GCN5L2 HAT assay, ThioGlo1 CoA-SH fluorescence. Potency, µM (series often up to 58.9 µM), for the others: top-dose activity change, negative = inhibition, usual class: inhibitors. actives 0.21% (n = 390,000); also: % is scaled to controls: 0 for no effect and ±100 for the full control effect
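Fluorescence readout, Ex340nm/Em540nm: ThioGlo1 (50uM final) reacts with free CoA thiol released as 20nM GCN5L2 acetylates H3(1-25) peptide (75uM) using acetyl-CoA (70uM). Compound and enzyme sat 15 min beforehand; 20 min room-temperature reaction.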
Epigenetic reg – derepresses silenced GFP reporter in murine cells. AID 1865. murine LDR cells, GFP reporter derepression, 30 h. actives 0.2% (n = 280,000). Potency, µM (top dose mostly 53.9 µM), inactives show at the top dose GFP activation, usual class: activators; also: % of control where 0% means no effect; nearly all actives have a fitted effect of over 60% in size
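In this reporter-derepression format, murine cells bearing a silenced integrated CMV-GFP locus incubate with test compound (30 h, 37 C), then are washed and imaged; fluorescent objects of 20–120 um count as induced cells.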
* hit, by the source's call; [ ] = dose if it differs, or a comment. Unless noted, calls follow the shape of the dose curve; as a rule, active = well fitted curve in the direction sought with a large enough effect; inconclusive = small, poorly fitted or top-dose-only effect, or another doubt; inactive = no such curve, though single readings can be large; an effect the other way counts as inactive or inconclusive. Potency is read from the fitted curve at half-maximal effect.

Screening COc1cccc(Cn2c(=O)cnc3cnc(OC)nc32)c1 returned Sfp PPTase inh 8.2%, IMPase Li inh -0.9% and KAT2A inh -7.5%.
`CCN(CC)CCOC(=O)C1(c2ccccc2)CCOCC1` gave Sfp PPTase inh 5.6%, IMPase Li inh 17.7%[38.3 µM], NPSR antagonist 5.1%[7.67 µM], KDM4E inh 5.1%, KAT2A inh 1.5% and Epigenetic reg 0.6%.
For Cc1cc(C(=O)N/N=C/c2cc(Cl)cc([N+](=O)[O-])c2O)c2ccccc2n1 the results were Sfp PPTase inh 1.3%, IMPase Li inh -2.2%, NPSR antagonist -0.9%, KDM4E inh 5.62µM*, KAT2A inh -7.8% and Epigenetic reg -1.6%.
For CC(C)(C)c1csc(NC(=O)Cn2cnc3ccccc3c2=O)n1 the results were Sfp PPTase inh 20µM*, IMPase Li inh 21.7%[38.3 µM], NPSR antagonist -20.4%[46.1 µM], KDM4E inh 0.5%, KAT2A inh -9.2% and Epigenetic reg 0.8%.
CCOC(=O)C(C)Sc1nc2c(c(-c3cccs3)c1C#N)CCC2 (stereo unspecified) was read as Sfp PPTase inh 50.1µM*, IMPase Li inh -3.0%, NPSR antagonist inconclusive, KDM4E inh 4.9%, KAT2A inh -0.1% and Epigenetic reg 0.0%.
For COCC(=O)N1CCc2nc(-c3ccccc3)c3c(c2C1)CO[C@@H](C)C3 the results were Sfp PPTase inh -9.2%, IMPase Li inh 6.4% and KDM4E inh 8.9%[11.4 µM].
For Cc1ccc(-c2ccccc2)n1-c1ccc(C(=O)O)cc1 the results were Sfp PPTase inh 70.8µM*, IMPase Li inh -5.5%, NPSR antagonist -3.7%, KDM4E inh -5.4%, KAT2A inh -6.8% and Epigenetic reg inconclusive.
Cn1c(=N)n(CC(O)c2ccco2)c2ccccc21 (stereo unspecified) was read as Sfp PPTase inh 89.1µM*, IMPase Li inh -3.6%[38.3 µM], NPSR antagonist 0.5%[46.1 µM], KDM4E inh 4.8%, KAT2A inh 2.0% and Epigenetic reg -0.8%.
Screening O=C(Nc1cccc(-c2nc3ncccc3o2)c1)c1sc2cc(Cl)ccc2c1Cl returned Sfp PPTase inh 12.3%, IMPase Li inh 11.2µM*, NPSR antagonist -4.4%[46.1 µM], KDM4E inh 1.4%, KAT2A inh 3.0% and Epigenetic reg 1.2%.
Screening COC(=O)/C=C/c1ccsc1NC(C)=O returned Sfp PPTase inh 50.1µM*, IMPase Li inh -6.7%, NPSR antagonist -0.6%, KDM4E inh 4.6%, KAT2A inh -5.7% and Epigenetic reg 15.2%.
`CC1NC(=O)c2ccccc2-n2c1nc1cc(F)ccc1c2=O` (stereo unspecified) gave KAT2A inh 3.2%.
For OC(CN1CCN(C(c2ccccc2)c2ccccc2)CC1)c1ccc(Br)cc1 (stereo unspecified) the results were Sfp PPTase inh 5.0% and KAT2A inh -1.5%.
C=C[C@@H](C1=CC(=O)C(OC)=C(OC)C1=O)c1ccccc1 was read as Sfp PPTase inh 11.2µM*, IMPase Li inh 45.8%, KDM4E inh inconclusive and Epigenetic reg -1.1%.
For Fc1ccc(COc2ccccc2C(=S)N2CCCC2)cc1 the results were Sfp PPTase inh inconclusive, IMPase Li inh 18.0%, NPSR antagonist -15.2%, KDM4E inh -5.5%, KAT2A inh -20.8% and Epigenetic reg 2.3%.
For COc1ccc(-c2nc3c(c4c2C[C@H](c2ccccc2)OC4)CN(C(=O)c2cc(I)ccc2F)CC3)c(C)c1 the results were Sfp PPTase inh 2.6%, IMPase Li inh 2.6% and KDM4E inh 8.9%[11.4 µM].
`CCCC(=O)O[C@]1(C(=O)CCl)[C@@H](C)C[C@H]2[C@@H]3CCC4=CC(=O)C=C[C@]4(C)[C@@]3(F)C(=O)C[C@@]21C` gave Sfp PPTase inh -2.6%, IMPase Li inh 11.6%, NPSR antagonist 3.16µM*, KDM4E inh -4.8%, KAT2A inh -6.0% and Epigenetic reg -2.3%.
For COc1ccc(CCNC(=O)Cn2c(=O)n(Cc3ccco3)c(=O)c3ccc(Cl)cc32)cc1OC the results were Sfp PPTase inh inconclusive, IMPase Li inh 19.9%[38.3 µM], NPSR antagonist inconclusive, KDM4E inh 1.0%, KAT2A inh 3.4% and Epigenetic reg -1.8%.
`Cc1ccc(C(=O)NC(=S)Nc2ccccc2N2CCCC2)cc1[N+](=O)[O-]` gave Sfp PPTase inh 17.8µM*, IMPase Li inh 8.9%, NPSR antagonist -38.4%, KDM4E inh 12.3%, KAT2A inh -7.8% and Epigenetic reg 0.0%.
`COC(=O)C(C)N1C(=O)S/C(=C/c2cc(C)n(-c3ccccn3)c2C)C1=O` (stereo unspecified) gave Sfp PPTase inh 1.8%, IMPase Li inh 38.1%[38.3 µM], NPSR antagonist -7.3%[46.1 µM], KDM4E inh -14.7%, KAT2A inh -20.2% and Epigenetic reg -1.0%.
For CN(C)S(=O)(=O)c1cccc(-c2nn(-c3ccccc3)cc2/C=C(\C#N)c2nc3ccccc3[nH]2)c1 the results were Sfp PPTase inh 3.7%, IMPase Li inh -3.1%, NPSR antagonist -23.2%, KDM4E inh 2.4%, KAT2A inh -24.2% and Epigenetic reg 1.2%.
COc1cc([N+](=O)[O-])cc(/C=N\NC(=O)C2COc3ccccc3O2)c1O (stereo unspecified) was read as Sfp PPTase inh 23.2%, NPSR antagonist -11.6%[7.67 µM], KDM4E inh inconclusive, KAT2A inh inconclusive and Epigenetic reg -0.3%.
Screening CN/N=C(\Cc1nc2ccccc2[nH]1)c1ccc([N+](=O)[O-])cc1 returned Sfp PPTase inh 22.4µM*, IMPase Li inh 5.7%, NPSR antagonist -26.0%, KDM4E inh inconclusive, KAT2A inh -6.4% and Epigenetic reg 0.0%.
`CCOc1ccccc1-c1nnc2n1N=C(c1ccc(OC)cc1)CS2` gave Sfp PPTase inh -24.0%.
Cc1nnc(NC(=O)CSc2ccc(-c3ccco3)nn2)s1 was read as Sfp PPTase inh 25.1µM*, IMPase Li inh -17.4%, NPSR antagonist 1.6%, KDM4E inh inconclusive, KAT2A inh inconclusive and Epigenetic reg -0.1%.
Screening COC(=O)[C@H](CCSC)NC(=O)C/C=C\[C@@H](C)[C@@H](CO)OC returned Sfp PPTase inh 19.1% and Epigenetic reg 0.0%[10.1 µM].
CCOC(=O)c1sc(NC(=O)c2cc(-c3ccc(C)cc3)nc3ccccc23)c(C#N)c1C was read as Sfp PPTase inh 20µM*, IMPase Li inh 25.0%[38.3 µM], NPSR antagonist 2.5%[46.1 µM], KDM4E inh -9.1%, KAT2A inh -38.8% and Epigenetic reg -1.1%.
Cc1ccccc1C(=O)Nc1ccc(O)c2c(=O)cc(-c3ccccc3Cl)oc12 was read as Sfp PPTase inh inconclusive, NPSR antagonist -38.6%, KDM4E inh 4.1%, KAT2A inh -0.4% and Epigenetic reg 0.0%.
Screening O=C(CC(c1cccs1)N1Cc2ccccc2C1=O)Nc1ccc(F)cc1 (stereo unspecified) returned KAT2A inh -0.4% and Epigenetic reg -1.2%.
